Measurements from PubChem BioAssay.
Entries with a potency or affinity are not part of this list. Active and inactive are the calls of the source.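 The calls were made as follows, unless noted: active = a dose-response fit showing signal loss, with half-maximal concentration no higher than twice the top tested dose; inconclusive = flat fit between 30% and 70% signal loss, or poor fit; inactive = the rest.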

Columns and labels:
[1] = C. neoformans lysis by adenylate kinase leakage – AK release luminescence, cherry-picks, dose response (AID 687000;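 active = fitted dose curve reaches 40% lysis signal rise at or below the highest valid concentration tested for that sample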;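 also: luminescent detection of adenylate kinase leaking from lysed yeast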)
[2] = viability loss in HepG2 hepatoma cells – cell-based, cherry-picks, set 2, cytotoxicity control, dose response (AID 687002)
[3] = viability loss in HeLa cells – cell-based, ATP luminescence, cherry-pick samples, cytotoxicity control, dose response (AID 687004;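 active = a fitted half-maximal concentration no higher than twice the top valid tested dose, with signal falling as cells die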)

Measured: outcome

COc1ccc(NC(=O)CN2CCN(S(=O)(=O)c3ccc(C(C)C)cc3)CC2)cc1OC
inactive: all assays above

CNC[C@H]1Oc2cc(Br)ccc2S(=O)(=O)N([C@H](C)CO)C[C@H]1C
inactive: all assays above

C[C@H]1CN([C@@H](C)CO)C(=O)c2cc(C#CCN(C)C)cnc2O[C@@H]1CN(C)C(=O)Nc1cccc(F)c1
inactive: all assays above

O=C(c1cccnc1)N1C[C@H]2[C@@H](c3ccccc31)[C@@H](CO)N2C(=O)Nc1ccc(F)cc1
inactive: all assays above

Cc1cccc(C)c1NC(=O)C1(C)CCC(=O)N1CCCn1ccnc1 (stereo not drawn)
inactive: all assays above

COC(=O)C1=C(C)N(Cc2ccc(F)cc2)C(=S)NC1c1cccc(OC)c1 (stereo not drawn)
inactive: all assays above

CCC(=O)N1CCCC1(C)C(=O)Nc1ccc(C)c(C)c1 (stereo not drawn)
inactive: all assays above

Cc1ccc(C2CC(c3cccs3)=NN2C(=O)c2ccc(Br)o2)cc1 (stereo not drawn)
inactive: all assays above

CC(C)NC(=O)Nc1ccc2c(c1)C(=O)N([C@@H](C)CO)C[C@@H](C)[C@@H](CN(C)C(=O)NC1CCCCC1)OCCCC[C@H](C)O2
inactive: all assays above

Cc1ccc(/C=C2\SC(=S)N(NS(=O)(=O)c3ccc(C)cc3)C2=O)cc1
inactive: all assays above

CCOC(=O)CNC(=O)CSc1ncnc2c1cnn2-c1ccc(Cl)cc1
inactive: all assays above

O=C(CCCNC(=O)c1ccc(Cl)cc1)Nc1nccs1
inactive: all assays above

Cc1cc(OCC(=O)NC(C)c2ccccc2)ccc1[N+](=O)[O-] (stereo not drawn)
inactive: all assays above

CC(=O)NC12CC3CC(C1)CC(C(=O)NCC(=O)Nc1c(C)cc(C)cc1C)(C3)C2
inactive: all assays above

Cc1ccccc1N(CC(=O)NCCSC1CCCCC1)S(=O)(=O)c1ccccc1
inactive: all assays above

CCc1ccc(NC(=O)[C@H](C)NC(=O)C2CCN(C(=O)[C@@H](N)CC(C)C)CC2)cc1
inactive: all assays above

COc1cc(C(=O)NC(=S)Nc2ccccc2N2CCOCC2)cc(OC)c1OC
inactive: all assays above

O=C(Nc1ccc(N2CCOCC2)cc1N1CCOCC1)c1cccc([N+](=O)[O-])c1
inactive: all assays above

Cc1ccc(N(CC(=O)NCCSCc2ccco2)S(=O)(=O)c2ccc(F)cc2)cc1
inactive: all assays above

O=C(c1c(Cl)cccc1Cl)N1CCN(c2ccccn2)CC1
inactive: all assays above

C[C@@H]1CN([C@H](C)CO)C(=O)c2cccc(NC(=O)c3ccncc3)c2O[C@H]1CN(C)C(=O)Nc1ccc(C(F)(F)F)cc1
inactive: all assays above

Cc1ccc2c(C)c(C(=O)N3CCN(Cc4ccccn4)CC3)oc2c1C
inactive: all assays above

C[C@@H]1CN([C@H](C)CO)C(=O)Cc2cc(NC(=O)CCCCCC(=O)Nc3ccccc3N)ccc2O[C@H]1CN(C)C(=O)Nc1ccccc1
inactive: all assays above

CCC(C)c1ccc(NC(=S)N2CCN(c3ccccn3)CC2)cc1 (stereo not drawn)
inactive: all assays above

Cc1ccccc1NC(=O)C(NC1CCCCC1)C(C)C (stereo not drawn)
inactive: all assays above

N#Cc1ccc(C23CC4(C2)[C@H](CN(Cc2ccc(C(F)(F)F)cc2)[C@@H]4c2ccccc2)C3c2ccccc2)cc1 (stereo partly drawn)
inactive: all assays above

CC(=O)N[C@H]1CC[C@H](CCNC(=O)C2CCC2)O[C@@H]1CO
inactive: all assays above

Cc1cc(C)c(NC(=O)CNC(=O)CNC(=O)C2CCCCC2)c(C)c1
inactive: all assays above

C[C@@H]1CN([C@@H](C)CO)S(=O)(=O)c2ccc(C3=CCCC3)cc2O[C@@H]1CN(C)Cc1ccccc1F
inactive: all assays above

Cc1cccc(C)c1NC(=O)C1CCCN1C(=O)OC(C)(C)C (stereo not drawn)
inactive: all assays above

COc1cccc(CNC(=O)COc2ccc(C(=O)c3ccccc3)cc2)c1
inactive: all assays above

O=S1(=O)CCC(N=Cc2cc(Br)ccc2O)C1 (stereo not drawn)
inactive: all assays above

O=C(C[C@@H]1CC[C@@H](NC(=O)c2cccnc2)[C@@H](CO)O1)NCCN1CCCCC1
inactive: all assays above

CCNC(=O)CN(c1ccccc1)S(=O)(=O)c1ccc(Cl)cc1
inactive: all assays above

Cc1ccc(C(=O)NC(=S)Nc2cccc(NC(=O)c3ccccc3)c2)cc1[N+](=O)[O-]
inactive: all assays above

CNC(=O)CN(c1ccc(OC)cc1)S(=O)(=O)c1ccc(F)cc1
inactive: all assays above

CC(NC(=O)COc1ccccc1Cl)c1ccccc1 (stereo not drawn)
inactive: all assays above

C[C@H](CO)N1C[C@H](C)[C@H](CN(C)C(=O)NC2CCCCC2)OCCCC[C@H](C)Oc2ccc(NS(=O)(=O)c3cn(C)cn3)cc2C1=O
inactive: all assays above

C[C@H]1CN([C@@H](C)CO)C(=O)Cc2cc(NS(=O)(=O)c3cn(C)cn3)ccc2O[C@@H]1CN(C)Cc1ccc(Oc2ccccc2)cc1
inactive: all assays above

CC(C)NC(=O)Nc1ccc2c(c1)C(=O)N([C@H](C)CO)C[C@H](C)[C@H](CN(C)Cc1ccncc1)OCCCC[C@H](C)O2
inactive: all assays above

COCCN1C(=O)CCC1(C)C(=O)Nc1c(C)cccc1C (stereo not drawn)
inactive: all assays above

Cc1cc(C)c(NC(=O)CN2CCN3CCCC3C2)c(C)c1 (stereo not drawn)
inactive: all assays above

C[C@H](CO)N1C[C@H](C)[C@@H](CN(C)C(=O)Nc2ccc3c(c2)OCO3)Oc2ccc(NS(=O)(=O)c3cccs3)cc2C1=O
inactive: all assays above

O=C1CCC(C(=O)Nc2ccc([N+](=O)[O-])cc2)N1 (stereo not drawn)
inactive: all assays above

O=C(CN(c1ccccc1)S(=O)(=O)c1ccc(F)cc1)N1CCCCCC1
inactive: all assays above

C[C@@H]1CCCCO[C@@H](CN(C)C(=O)NC2CCCCC2)[C@H](C)CN([C@@H](C)CO)C(=O)c2cc(NS(=O)(=O)c3cn(C)cn3)ccc2O1
inactive: all assays above

Cc1cc(C)c(NC(=O)CN2CCCCCC2)c(C)c1
inactive: all assays above

Cc1noc(C)c1NC(=O)N(C)C[C@@H]1Oc2ccc(NC(=O)NC(C)C)cc2CC(=O)N([C@@H](C)CO)C[C@@H]1C
inactive: all assays above

COc1ccc(CN(C)C[C@@H]2Oc3ccc(NS(C)(=O)=O)cc3CC(=O)N([C@H](C)CO)C[C@H]2C)cc1
inactive: all assays above

C[C@@H]1CCCCO[C@H](CN(C)Cc2ccccc2)[C@H](C)CN([C@@H](C)CO)C(=O)c2cc(NS(=O)(=O)c3cccs3)ccc2O1
inactive: all assays above

CNC[C@H]1Oc2ncc(C#CCC(C)C)cc2C(=O)N([C@H](C)CO)C[C@H]1C
inactive: all assays above

S=C(NCCc1cccc(Cl)c1)NC1CCCCC1
inactive: all assays above

CCOC(=O)NCc1ccc2[nH]c(C)cc2c1
inactive: all assays above

Cc1ccc(S(=O)(=O)N2CC[C@@H]3[C@H]2c2cc(-c4ccccc4F)ccc2N[C@@H]3CO)cc1
inactive: all assays above

CC12CC3CC(C)(C1)CC(C(=O)NC(=S)N1CCCCC1)(C3)C2
inactive: all assays above

CN(C)CCCn1c(=O)n(C2CCCCC2)c(=O)c2c3c(sc21)CCCCC3
inactive: all assays above

CCOC(=O)CNC(=O)CSc1ncnc2c1cnn2-c1ccccc1
inactive: all assays above

CC(=O)c1ccc(OCC(=O)NCc2ccc(F)cc2)cc1
inactive: all assays above

Cc1cccc(NC(=O)CN(C)C(=O)C2CCCC2)c1C
inactive: all assays above

CCC(=O)N1[C@H](CN(C)C(C)=O)[C@@H](c2ccc(C3=CCCCC3)cc2)[C@@H]1CO
inactive: all assays above

C[C@@H]1CN([C@H](C)CO)C(=O)CCCn2nncc2CO[C@H]1CN(C)Cc1cccc(C(F)(F)F)c1
inactive: all assays above
